Results filed as inconclusive are left out. A number with no mark means an inactive call. The call rests on the fitted dose curve; in most records, active means well fitted activation curve with a large enough effect in the repeat runs; inconclusive means weak or mixed curves, or effect the other way; inactive means no such curve, though single readings can be large or run the other way.
On the % scale 0 is the no-effect control and ±100 the full control effect.

This test can be described thus: qHTS assay to identify small molecule agonists of the estrogen related receptor signaling pathway with the pleiotropic PPARgamma coactivator (PGC) from Tox21 10K library (AID 1224842). Further: nearly all actives have a fitted effect of over 15% in size. The conditions noted are these: PGC/ERR reporter cell line, luciferase ONE-Glo, 18 h; series mostly up to 92.4 µM; activation: at the top concentration. An excerpt: National Center for Advancing Translational Sciences [NCATS] NIH Chemical Genomics Center [NCGC] U.S. Environmental Protection Agency [EPA] National Institutes of Environmental Health Sciences [NIEHS] National Toxicology Program [NTP] Assay overview: Estrogen related receptors (ERRs), the first orphan nuclear receptors discovered, play an important role in the control of cellular energy metabolism. ERRs are required for high-energy production in response to the environmental challenges. The pleiotropic PPARgamma coactivator (PGC) is a major partner of ERR and a key regulator in energy homeostasis. Together they have been implicated in the etiology of metabolic disorders such as Type 2 diabetes and metabolic syndrome. ERR-alpha was also identified as an adverse marker for breast cancer progression; ERR-alpha-positive tumors have a poor prognosis. To screen and to identify environmental compounds that perturb the PGC/ERR signaling pathways could provide valuable information for potential therapeutic or preventive measures in the treatment of metabolic disease. For identifying PGC/ERR agonists, PGC/ERR cell line (provided by NTP) has been used to screen Tox21 10K library.
Assay Protocol Summary: The PGC/ERR cells were dispensed at 2,000 cells/5 ul/well in 1536-well white plates using a Multidrop dispenser. After the assay plates were incubated at a 37 C/5% CO2 incubator for 6 hours, 23 nL of compounds dissolved in DMSO, positive and negative controls or DMSO only was transferred to the assay plate by a pin tool. The plates were incubated at 37 C for 18 hours. 4 ul/well of One-Glo reagent was added into the assay plates using a Flying Reagent Dispenser. After 30-minute incubation at room temperature, the luminescence intensity in the plates was measured using a ViewLux plate reader.
On the technique in general: In qHTS, concentration-response curves come from the screen itself.
Take `CN(C)CCc1ccc(O)cc1`: the “activation” value was 4.16% [at 42.5 µM]. The figure for `CCCCOC(=O)[C@@H](C)Oc1ccc(Oc2ccc(C#N)cc2F)cc1` is 1.43%; for `C=C(C)CN(CC)c1c([N+](=O)[O-])cc(C(F)(F)F)cc1[N+](=O)[O-]` it is 0.727%. The figure for `CC(COc1ccc(Oc2ccccc2)cc1)Oc1ccccn1` (stereo not given) is 7.86%; for `CC(=O)Nc1cc([As](=O)(O)O)ccc1O` it is -4.04% [at 42.5 µM]. Consider `CCOP(=S)(Oc1cnc(C(C)(C)C)nc1)OC(C)C` (stereo not given), for which the “activation” value was -5.55%. Regarding `CC1CCCCC1NC(=O)Nc1ccccc1` (stereo not given), the “activation” value is 7.22%. For `CCCCN(CCCCO)N=O`, the “activation” value was -0.492%. Then `O=C1c2ccccc2C(=O)c2ccccc21`, with 5.32% [at 19 µM]; and `CC(=O)CCc1ccc2c(c1)OCO2`, with 1.99%; and `N#CCBr`, with -1.19%. Then `CCS(=O)(=O)C(C)(C)S(=O)(=O)CC`, with -0.0465% [at 42.5 µM]; and `[As]#[In]`, with 3.61%; and `CC(Cl)(Cl)[N+](=O)[O-]`, with -0.22%. The figure for `CCCCc1c(C)nc(NCC)[nH]c1=O` is 0.948%; for `COC(=O)COc1ccc(Cl)cc1Cl` it is 4.36%. For the compound `CS(=O)(=O)c1cc(C(F)(F)F)ccc1C(=O)c1cnoc1C1CC1`, the “activation” value was -0.424%. As to `CC(=O)[C@H]1CC[C@H]2[C@@H]3CC[C@H]4C[C@H](O)CC[C@]4(C)[C@H]3C(=O)C[C@]12C`, the “activation” value is -8.3% [at 42.5 µM]. Regarding `NC(=S)C(N)=S`, the “activation” value is -6.68%. Then `CN1CCC(O)(c2ccc(F)cc2)C(C(=O)c2ccc(F)cc2)C1` (stereo not given), with 2% [at 42.5 µM]. Then `CC(C)(C)NCC(O)c1cc(Cl)c(N)c(Cl)c1` (stereo not given), with 4.55% [at 42.5 µM]. The figure for `CCS(=O)(=O)CCSP(=O)(OC)OC` is 0.192%; for `C=CCC1=C(C)[C@@H](OC(=O)[C@@H]2[C@@H](C=C(C)C)C2(C)C)CC1=O` it is -18.9%. For `COc1cc(OC)nc(Sc2cccc(Cl)c2C(=O)O)n1`, the “activation” value is 2.72%. Turning to `CCCCCCBr`, the “activation” value was -3.61%. Then `CC(Oc1ccc(Oc2ncc(C(F)(F)F)cc2Cl)cc1)C(=O)O` (stereo not given), with -15.6%; and `CC(=O)C(Cl)Cl`, with 0.653%. The figure for `ClC(Br)Br` is -0.0492%. The figure for `CC(C)COP(=O)(OCC(C)C)OCC(C)C` is -1.07%.

In the case of `O=[N+]([O-])c1cccc2c([N+](=O)[O-])cccc12`, the “activation” value is -27%. Regarding `O=CNC(N1CCN(C(NC=O)C(Cl)(Cl)Cl)CC1)C(Cl)(Cl)Cl` (stereo not given), the “activation” value is -7.43%. For `COC(=O)c1ccccc1S(=O)(=O)NC(=O)N(C)c1nc(C)nc(OC)n1`, the “activation” value is -5.22%.

`CC1CCC(=O)O1` (stereo not given): the “activation” value was 0.455%. For `CNC(=O)Oc1ccc(N(C)C)c(C)c1`, the “activation” value is 6.25%. The figure for `CCCSP(=S)(OCC)Oc1ccc(Cl)cc1Cl` (stereo not given) is -2.74%; for `CCC#N` it is 0.182%; for `CCCCCCI` it is -2.01%. The figure for `C[C@H]1CCC[C@H](O)CCCCCc2cc(O)cc(O)c2C(=O)O1` is -24.6%; for `O=C(Nc1ccccc1)N(Cc1ccc(Cl)cc1)C1CCCC1` it is -14.2%.

On to `CCC(C)(C)c1cc(-n2nc3ccccc3n2)c(O)c(C(C)(C)CC)c1`, for which the “activation” value is -20.7%.
